Several values for one entry are separate records, joined by “and”; a condition that tells them apart may be missing. Equal values may be shown once. Records with an inconclusive call do not appear. The source holds several records for some structures; these can differ, active in one and inactive in another. Activity calls are given as the source filed them. Rule for the calls, unless noted: active = hit-call score of the fitted dose curve at least 0.9, where 1 is the maximum; inactive = score below 0.9.
Tests used:
[1] = ATG_PBREM_CIS: Attagene CIS-FACTORIAL HepG2 Assay for human Phenobarbital-responsive Enhancer Module (PBREM) (AID 2282955); conditions: HepG2 PBREM cis-reporter, Attagene multiplexed transcription; actives raise or lower the signal
How it was run: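 HepG2 cells transiently transfected with multiple cis-regulated reporter transcription units; endogenous factor activity at the PBREM element measured as reporter mRNA 24 h after dosing, via RT-PCR and capillary electrophoresis of fluorescent fragments; bidirectional fitting versus DMSO.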

[2] = ATG_PXRE_CIS: Attagene CIS-FACTORIAL HepG2 Assay for human Pregnane X Receptor Element (PXRE) (AID 2282957); conditions: HepG2 Attagene CIS-FACTORIAL PXRE reporter, mRNA; actives raise or lower the signal
How it was run: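 HepG2 cells transiently transfected with cis-element-driven multiplexed reporter units; after 24 h chemical exposure, reporter mRNA measured by RT-PCR, 6-FAM labelling, HpaI digestion and capillary electrophoresis. Bidirectional fitting relative to DMSO.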

[3] = ATG_RORE_CIS: Attagene CIS-FACTORIAL HepG2 Assay for human RAR-related Orphan Receptor Element (RORE) (AID 2282959); conditions: HepG2 Attagene cis-factorial RORE reporter, mRNA; actives raise or lower the signal
How it was run: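 HepG2 cells transiently transfected with multiple cis-element reporter transcription units, exposed to chemical for 24 h. Reporter mRNA quantified by RT-PCR, 6-FAM primer-extension labeling, HpaI digestion and capillary electrophoresis; bidirectional fit versus DMSO baseline.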

[4] = molecular target: Transcription factor Sp1 (Homo sapiens) (UniProt P08047); assay: ATG_Sp1_CIS: Attagene CIS-FACTORIAL HepG2 Assay for human Specificity Protein 1 (Sp1) (AID 2282961); conditions: HepG2 Sp1 cis-reporter transcription, actives raise or lower the signal
Sequence of Transcription factor Sp1 (Homo sapiens) (P08047 whole entry, looked up): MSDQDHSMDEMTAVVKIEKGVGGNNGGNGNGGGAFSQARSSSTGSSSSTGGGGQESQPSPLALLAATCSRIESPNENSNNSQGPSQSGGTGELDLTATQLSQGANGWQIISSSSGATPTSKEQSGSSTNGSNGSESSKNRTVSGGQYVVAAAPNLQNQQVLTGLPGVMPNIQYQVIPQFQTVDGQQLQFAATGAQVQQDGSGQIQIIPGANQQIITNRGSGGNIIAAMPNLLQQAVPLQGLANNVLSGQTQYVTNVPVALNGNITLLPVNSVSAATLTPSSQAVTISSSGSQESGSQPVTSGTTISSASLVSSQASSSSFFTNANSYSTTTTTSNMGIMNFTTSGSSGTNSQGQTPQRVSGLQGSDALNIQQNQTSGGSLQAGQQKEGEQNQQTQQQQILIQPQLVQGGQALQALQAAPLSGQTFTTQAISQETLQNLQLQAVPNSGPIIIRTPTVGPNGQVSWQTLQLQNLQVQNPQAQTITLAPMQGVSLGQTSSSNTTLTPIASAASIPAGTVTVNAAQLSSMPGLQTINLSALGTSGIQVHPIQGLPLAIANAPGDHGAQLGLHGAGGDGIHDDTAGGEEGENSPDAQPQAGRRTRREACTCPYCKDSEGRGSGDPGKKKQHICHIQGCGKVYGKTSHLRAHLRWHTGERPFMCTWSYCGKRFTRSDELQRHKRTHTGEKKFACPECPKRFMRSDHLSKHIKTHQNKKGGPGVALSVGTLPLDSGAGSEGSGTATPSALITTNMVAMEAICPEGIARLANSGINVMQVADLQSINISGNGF
How it was run: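 HepG2 cells transiently transfected with multiple reporter transcription units driven by cis-regulatory elements; Sp1-responsive reporter mRNA measured 24 h after dosing by RT-PCR and capillary electrophoresis fluorescence, fitted bidirectionally against DMSO baseline.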

[5] = ATG_SREBP_CIS: Attagene CIS-FACTORIAL HepG2 Assay for human Sterol Regulatory Element Binding (SREBP) (AID 2282962); conditions: HepG2 Attagene cis-factorial SREBP reporter, mRNA; actives raise or lower the signal
How it was run: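 Twenty-four hours after chemical dosing of transfected HepG2 cultures, reporter RNA was converted to cDNA, amplified, end-labelled with 6-FAM and resolved by capillary electrophoresis. Responses were fitted relative to DMSO.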

[6] = ATG_TA_CIS: Attagene CIS-FACTORIAL HepG2 Assay for human TA Basal Promoter (AID 2282964); conditions: HepG2 Attagene CIS-factorial TA basal promoter reporter; actives raise or lower the signal
How it was run: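 Read-out: fluorescent reporter-transcript fragments resolved by capillary electrophoresis after RT-PCR and HpaI digestion. Source: HepG2 cells carrying transiently transfected multi-reporter cis constructs, treated 24 h. Endpoint fitted bidirectionally relative to DMSO.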

[7] = ATG_TCF_b_cat_CIS: Attagene CIS-FACTORIAL HepG2 Assay for human T-Cell-Factor with beta-catenin (TCF/b-cat) (AID 2282965); conditions: HepG2 TCF/beta-catenin cis-reporter transcription, actives raise or lower the signal
How it was run: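 In this cis-format system, transfected HepG2 cells report endogenous transcription factor activity. Readout after 24 h exposure is reporter transcript abundance from RT-PCR and capillary electrophoresis, analysed for gain or loss of signal versus DMSO.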

[8] = ATG_TAL_CIS: Attagene CIS-FACTORIAL HepG2 Assay for human TAL Basal Promoter (AID 2282966); conditions: HepG2 Attagene cis-factorial TAL promoter reporter; actives raise or lower the signal;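 note: background control endpoint measuring basal TAL promoter reporter mRNA not a specific factor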
How it was run: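 HepG2 cells transiently transfected with multiplexed cis-promoter reporter units, dosed 24 h. Reporter mRNA quantified by RT-PCR, 6-FAM labelling, HpaI digestion and capillary electrophoresis; TAL basal promoter serves as background control, fitted bidirectionally versus DMSO.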

[9] = ATG_TGFb_CIS: Attagene CIS-FACTORIAL HepG2 Assay for human Transforming Growth Factor (TGF) (AID 2282967); conditions: HepG2 Attagene CIS TGFb reporter, mRNA transcription; actives raise or lower the signal
How it was run: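 Transient MRTU transfection of HepG2 (FuGene 6). Dose 24 h. TriZol RNA, oligo(dT) RT, PCR, 6-FAM primer extension, HpaI cut, CE. Bidirectional fit, DMSO = baseline.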

[10] = ATG_VDRE_CIS: Attagene CIS-FACTORIAL HepG2 Assay for human Vitamin D Receptor Element (VDRE) (AID 2282968); conditions: HepG2 VDRE cis-reporter transcription, actives raise or lower the signal
How it was run: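 RT-PCR/CE readout of reporter mRNA; HepG2, transient transfection, 24 h dosing; DMSO baseline; bidirectional analysis.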

[11] = molecular target: Nuclear receptor subfamily 1 group I member 3 (Homo sapiens) (UniProt Q14994); assay: ATG_CAR_TRANS: Attagene TRANS-FACTORIAL HepG2 Assay for human Constitutive Androstane Receptor (CAR) (AID 2282969; active = hit-call score of the fitted dose curve at least 0.9, where 1 is the maximum;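 note: activators raise reporter mRNA above DMSO so AC50 marks induction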); conditions: HepG2 Attagene TRANS-FACTORIAL CAR reporter
Sequence of Nuclear receptor subfamily 1 group I member 3 (Homo sapiens) (Q14994 whole entry, looked up, the tested form may be a part): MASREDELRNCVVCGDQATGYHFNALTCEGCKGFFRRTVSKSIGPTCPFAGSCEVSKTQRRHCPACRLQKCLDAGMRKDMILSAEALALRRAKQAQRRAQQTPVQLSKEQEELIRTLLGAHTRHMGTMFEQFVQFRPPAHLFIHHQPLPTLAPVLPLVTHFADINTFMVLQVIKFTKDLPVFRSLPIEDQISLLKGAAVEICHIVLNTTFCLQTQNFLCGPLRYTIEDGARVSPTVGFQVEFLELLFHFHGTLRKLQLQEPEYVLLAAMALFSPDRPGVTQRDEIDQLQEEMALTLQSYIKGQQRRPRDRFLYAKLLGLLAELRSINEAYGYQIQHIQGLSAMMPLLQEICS
How it was run: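 HepG2 cells transiently transfected with multiplexed GAL4-UAS reporter units expressing chimeric NR-Gal4 proteins; compound exposure 24 h. Reporter mRNA measured by RT-PCR, 6-FAM labelling, HpaI digestion and capillary electrophoresis; gain-of-signal fitted against DMSO baseline.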

[12] = molecular target: X-box-binding protein 1 (Homo sapiens) (UniProt P17861); assay: ATG_Xbp1_CIS: Attagene CIS-FACTORIAL HepG2 Assay for human X-box Binding Protein 1 (XBP1) (AID 2282972); conditions: HepG2 XBP1 cis-element reporter, Attagene multiplex; actives raise or lower the signal
Sequence of X-box-binding protein 1 (Homo sapiens) (P17861 whole entry, looked up): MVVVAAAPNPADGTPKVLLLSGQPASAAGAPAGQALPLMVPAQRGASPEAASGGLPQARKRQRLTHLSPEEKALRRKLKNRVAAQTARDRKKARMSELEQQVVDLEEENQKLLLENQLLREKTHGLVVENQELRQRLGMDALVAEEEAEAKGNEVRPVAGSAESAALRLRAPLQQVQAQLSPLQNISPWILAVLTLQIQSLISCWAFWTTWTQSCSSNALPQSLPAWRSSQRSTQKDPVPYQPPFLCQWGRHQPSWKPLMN
How it was run: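 After a 24-hour chemical exposure of HepG2 cells carrying cis-regulated reporters, reporter mRNA levels are assessed. Quantification uses RT-PCR, 6-FAM labelling and capillary electrophoresis. Gain- or loss-of-signal is fitted against DMSO.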

[13] = ATG_M_19_TRANS: Attagene TRANS-FACTORIAL HepG2 Assay for M19 Transcription Factor (Internal Marker) (AID 2282974; active = hit-call score of the fitted dose curve at least 0.9, where 1 is the maximum); conditions: HepG2 Attagene TRANS-FACTORIAL M19 internal marker reporter
How it was run: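 HepG2 cells transiently transfected with multiple GAL4-UAS reporter transcription units were exposed to chemicals for 24 h. Reporter mRNA was read by RT-PCR, 6-FAM primer extension, HpaI digestion and capillary electrophoresis; gain of signal fitted relative to DMSO.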

[14] = ATG_GAL4_TRANS: Attagene TRANS-FACTORIAL HepG2 Assay for GAL4 (Internal Marker) (AID 2282976; active = hit-call score of the fitted dose curve at least 0.9, where 1 is the maximum); conditions: HepG2 Attagene TRANS GAL4 internal marker reporter
How it was run: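 Background-control readout: GAL4-UAS reporter transcript in transiently transfected HepG2 cells after 24 h compound exposure. Measured by RT-PCR, 6-FAM primer extension, HpaI digest and capillary electrophoresis; gain-of-signal fit versus DMSO.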

[15] = molecular target: Glucocorticoid receptor (Homo sapiens) (UniProt P04150); assay: ATG_GR_TRANS: Attagene TRANS-FACTORIAL HepG2 Assay for human Glucocorticoid Receptor (GR) (AID 2282978; active = hit-call score of the fitted dose curve at least 0.9, where 1 is the maximum;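 note: activators score as hits since higher reporter transcript over DMSO is fitted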); conditions: HepG2 Attagene TRANS GR reporter, mRNA transcription
Sequence of Glucocorticoid receptor (Homo sapiens) (P04150 whole entry, looked up, the tested form may be a part): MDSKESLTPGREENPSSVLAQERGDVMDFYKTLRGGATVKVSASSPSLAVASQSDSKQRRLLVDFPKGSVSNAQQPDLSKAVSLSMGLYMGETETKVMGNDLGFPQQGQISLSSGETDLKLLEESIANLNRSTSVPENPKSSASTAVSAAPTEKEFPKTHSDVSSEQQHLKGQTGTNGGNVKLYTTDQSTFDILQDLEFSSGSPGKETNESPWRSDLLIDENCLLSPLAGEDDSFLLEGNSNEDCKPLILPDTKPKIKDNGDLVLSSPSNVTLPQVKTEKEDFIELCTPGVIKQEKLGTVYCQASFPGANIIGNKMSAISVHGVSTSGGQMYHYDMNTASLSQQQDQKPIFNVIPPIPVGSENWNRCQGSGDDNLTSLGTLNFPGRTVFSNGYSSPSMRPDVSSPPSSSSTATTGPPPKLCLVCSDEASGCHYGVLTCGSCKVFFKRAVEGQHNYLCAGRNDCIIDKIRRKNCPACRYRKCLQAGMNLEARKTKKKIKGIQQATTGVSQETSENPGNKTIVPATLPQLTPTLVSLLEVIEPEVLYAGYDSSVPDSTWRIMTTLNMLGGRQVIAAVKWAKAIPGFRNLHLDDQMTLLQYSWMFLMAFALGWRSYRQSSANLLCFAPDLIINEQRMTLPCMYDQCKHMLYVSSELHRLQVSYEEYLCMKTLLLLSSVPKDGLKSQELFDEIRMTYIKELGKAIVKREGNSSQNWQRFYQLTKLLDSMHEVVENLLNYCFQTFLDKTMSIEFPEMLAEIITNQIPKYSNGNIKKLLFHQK
How it was run: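 HepG2 cells transiently transfected with multiplexed reporter units in which chimeric NR-GAL4 proteins drive GAL4-UAS reporters; 24 h compound exposure. Reporter mRNA measured by RT-PCR, 6-FAM labelling, HpaI digestion and capillary electrophoresis; gain-of-signal fitted versus DMSO.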

[16] = ATG_PPRE_CIS: Attagene CIS-FACTORIAL HepG2 Assay for human Peroxisome Proliferator-activated Response Element (PPRE) (AID 2282958); conditions: HepG2 PPRE cis-element reporter, Attagene transcription factor profiling; actives raise or lower the signal
How it was run: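 HepG2 cells transiently transfected with multiplexed cis-element reporter units measure endogenous transcription factor activity. After 24 h compound exposure, reporter mRNA is quantified by RT-PCR, 6-FAM labeling, HpaI digestion and capillary electrophoresis; bidirectional fits are made against DMSO baseline.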

[17] = ATG_Sox_CIS: Attagene CIS-FACTORIAL HepG2 Assay for human SRY-box transcription factor (SOX) (AID 2282960); conditions: HepG2 Attagene cis-factorial SOX reporter, mRNA; actives raise or lower the signal
How it was run: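 HepG2 cells transiently transfected with cis-element-driven multiple reporter transcription units, dosed 24 h; reporter mRNA measured by RT-PCR, FAM labelling, HpaI digestion and capillary electrophoresis. Bidirectional fit versus DMSO baseline.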

[18] = molecular target: Signal transducer and activator of transcription 3 (Homo sapiens) (UniProt P40763); assay: ATG_STAT3_CIS: Attagene CIS-FACTORIAL HepG2 Assay for human Signal Transducer and Activator of Transcription 3 (STAT3) (AID 2282963); conditions: HepG2, Attagene cis-factorial STAT3 reporter transcription; actives raise or lower the signal
Sequence of Signal transducer and activator of transcription 3 (Homo sapiens) (P40763 whole entry, looked up): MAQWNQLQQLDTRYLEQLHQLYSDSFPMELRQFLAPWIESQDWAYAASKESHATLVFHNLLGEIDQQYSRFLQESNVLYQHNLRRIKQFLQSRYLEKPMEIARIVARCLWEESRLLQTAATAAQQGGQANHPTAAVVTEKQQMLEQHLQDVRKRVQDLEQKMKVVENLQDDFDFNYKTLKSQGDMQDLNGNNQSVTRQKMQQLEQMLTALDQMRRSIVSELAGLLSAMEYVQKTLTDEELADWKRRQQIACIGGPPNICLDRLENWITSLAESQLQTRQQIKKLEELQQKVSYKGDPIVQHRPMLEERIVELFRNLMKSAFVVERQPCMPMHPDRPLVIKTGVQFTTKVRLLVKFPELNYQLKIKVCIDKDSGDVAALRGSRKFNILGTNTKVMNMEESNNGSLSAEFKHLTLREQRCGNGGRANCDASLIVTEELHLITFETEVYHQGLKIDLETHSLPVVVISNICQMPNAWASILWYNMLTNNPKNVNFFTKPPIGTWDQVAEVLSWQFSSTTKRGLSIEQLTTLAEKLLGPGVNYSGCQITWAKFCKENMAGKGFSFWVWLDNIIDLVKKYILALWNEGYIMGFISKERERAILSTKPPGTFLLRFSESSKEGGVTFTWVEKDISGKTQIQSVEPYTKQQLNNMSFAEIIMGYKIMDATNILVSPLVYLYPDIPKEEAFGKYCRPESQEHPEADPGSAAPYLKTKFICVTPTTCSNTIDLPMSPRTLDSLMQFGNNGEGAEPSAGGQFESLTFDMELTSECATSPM
How it was run: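 Transcript-level reporter assay. HepG2 transient MRTU transfection, 24 h exposure, fluorescence detection after RT-PCR and CE; DMSO baseline.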

Measured: AC50

C=CCC1=C(C)C(OC(=O)C2C(C=C(C)C)C2(C)C)CC1=O (configuration not stated)
inactive: [1] | [3] | [4] | [5] | [6] | [7] | [8] | [9] | [10] | [11] | [12] | [13] | [14] | [15]
active: [2] 566 nM [middle of 6 runs] | [3] 27.2 µM [middle of 4 runs] | [4] 54.2 µM [middle of 5 runs] | [6] 30.9 µM and 52.5 µM and 74.7 µM | [7] 48.8 µM [middle of 5 runs] | [8] 105000 nM | [9] 178000 nM | [12] 53.5 µM [middle of 5 runs]

Fc1ccc(Oc2ccnc3cc(Cl)cc(Cl)c23)cc1
active: [16] 2170 nM
not listed: [14] | [18]
inactive: all other assays above

O=C(Nc1ccccc1)Nc1ccnc(Cl)c1
active: [16] 22600 nM | [3] 67.2 µM | [4] 24.9 µM | [5] 13.1 µM | [10] 50000 nM
not listed: [1] | [11] | [14] | [17]
inactive: all other assays above

CCOC(=O)C(Cl)Cc1cc(-n2nc(C)n(C(F)F)c2=O)c(F)cc1Cl (configuration not stated)
active: [2] 39.8 µM
not listed: [13] | [14] | [18]
inactive: all other assays above

CC(C)(C)c1ccc(CSc2cnn(C(C)(C)C)c(=O)c2Cl)cc1
active: [1] 527 nM | [2] 2.14 µM | [3] 1.88 µM | [4] 0.0129 µM | [10] 574 nM
not listed: [13] | [16] | [18]
inactive: all other assays above

CCc1nn(C)c(C(=O)NCc2ccc(C(C)(C)C)cc2)c1Cl
active: [1] 1390 nM | [2] 3.17 µM | [16] 462 nM | [10] 1910 nM | [12] 352 nM
not listed: [13] | [14] | [17] | [18]
inactive: all other assays above

CO/C=C(/C(=O)OC)c1ccccc1Oc1cc(Oc2ccccc2C#N)ncn1
active: [2] 526 nM [middle of 6 runs] | [5] 32.4 µM [middle of 4 runs]
inactive: [1] | [16] | [3] | [4] | [5] | [6] | [7] | [8] | [9] | [11] | [12] | [13] | [14] | [15]
